Source: PubChem BioAssay
This is a sample that favours compounds with a hit; in the whole collection about 3.6% have one here.
CF NFkB block: blocks PAF-induced NF-kB reporter in cystic fibrosis cells; inhibition, % at 5 µM; AID 588850; actives 0.86% (n = 360,000); KKLEB NF-kB-GFP reporter, GFP fluorescence overnight;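 active = at least 50% inhibition at 5 µM, scaled per plate between neutral and stimulator controls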;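 also: PAF is a Pseudomonas aeruginosa culture filtrate used as stimulus; plate controls were PAF-stimulated DMSO wells for no effect and unstimulated DMSO wells for full effect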
Peg3 promoter: Peg3 promoter activity inhibition; HeLa PEG-Prom luciferase reporter, luminescence, overnight; inhibition, % at 20 µM; actives 1.7% (n = 360,000); AID 588405;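 active = inhibition of at least 50% at 20 µM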
Mdm2-MdmX inh: disrupts the human Mdm2-MdmX interaction; O15151+Q00987; SaOS-2 split-luciferase Mdm2/MdmX complementation, luminescence; inhibition, % at 8 µM; actives 3% (n = 330,000);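 active = inhibition of at least 50% at 8 µM in the primary screen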
LGR2 inh: inhibitors of bursicon-induced Drosophila LGR2 receptor cAMP signaling. HEK293 LGR2, CRE-luciferase, bursicon-stimulated, 4 h. inhibition, % at 9.99 µM. actives 0.35% (n = 380,000);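 active = drop in luminescence signal, shown as inhibition above about 50% in the replicate tests, limit read from the data, passing the limit was not always enough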;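 also: agonist challenge used bursicon conditioned medium at about half maximal strength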
HSP90 refold inh: inhibitors of HSP90 luciferase refolding in rabbit reticulocyte lysate; luciferase refolding luminescence, 3 h; inhibition, % at 5.6 µM; actives 0.91% (n = 290,000); AID 1789;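 active = inhibition above the screen-wide mean plus 3 SD, computed separately per campaign, cut at about 16% in these data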;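 also: 0% = DMSO wells and 100% = 60 µM geldanamycin wells; inhibitors lower the luminescence because luciferase stays unfolded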
KKLEB tox: reduces viability of KKLEB cystic fibrosis airway cells; KKLEB CF airway cells viability, ATPlite luminescence, overnight; stronger effect = lower value; cells stimulated with P. aeruginosa culture filtrate; activity change (cytotoxicity), % at 5 µM; actives 0.36% (n = 360,000);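 active = corrected activity change at or below -50% at 5 µM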
HSP90 confirm: confirmation of HSP90 inhibitors; inhibition, % at 5.9 µM; rabbit reticulocyte lysate, luciferase refolding luminescence, 3 h; shares compounds with HSP90 refold inh; actives 64% (n = 2,300); in the data active = inhibition above about 18%;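 also: 0% = vehicle wells and 100% = reference inhibitor wells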
FLuc counter: counter-screen for HSP90 inhibitors: inhibitors of firefly luciferase; shares compounds with HSP90 refold inh; purified native firefly luciferase, luminescence; inhibition, % at 5.9 µM; actives 48% (n = 2,300); AID 1847;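 active = inhibition above the mean inhibition of all tested sample wells plus 3 SD, cut at about 10% in these data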;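 also: 0% = DMSO with luciferase and 100% = wells lacking luciferase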
Target sequence (P08659 whole entry, looked up): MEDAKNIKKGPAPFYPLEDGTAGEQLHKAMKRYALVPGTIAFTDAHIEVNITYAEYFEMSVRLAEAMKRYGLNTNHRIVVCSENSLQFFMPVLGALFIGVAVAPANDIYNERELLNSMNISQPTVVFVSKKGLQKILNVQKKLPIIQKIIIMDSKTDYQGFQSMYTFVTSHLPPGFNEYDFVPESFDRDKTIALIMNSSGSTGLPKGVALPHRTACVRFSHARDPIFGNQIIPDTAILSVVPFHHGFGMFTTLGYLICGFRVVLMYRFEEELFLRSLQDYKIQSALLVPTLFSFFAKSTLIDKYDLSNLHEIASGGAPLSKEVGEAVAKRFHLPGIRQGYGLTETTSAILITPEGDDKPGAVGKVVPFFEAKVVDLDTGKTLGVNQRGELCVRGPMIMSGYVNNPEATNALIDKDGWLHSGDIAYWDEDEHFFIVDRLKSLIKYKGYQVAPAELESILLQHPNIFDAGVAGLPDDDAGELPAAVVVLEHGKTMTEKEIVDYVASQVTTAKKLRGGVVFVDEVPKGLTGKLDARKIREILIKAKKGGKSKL
Active calls of the source: *.

Results for Cc1cccc(Cn2cc(C=O)c3ccccc32)c1 ?
CF NFkB block: 7.0; Peg3 promoter: 68.8*; Mdm2-MdmX inh: 31.6; LGR2 inh: 14.5; HSP90 refold inh: 1.1; KKLEB tox: 2.0

How did COc1cc(C(=O)Nc2ccc(Br)cc2C(=O)c2ccccc2Cl)cc(OC)c1OC do in these assays?
CF NFkB block: 23.7; Peg3 promoter: -11.6; Mdm2-MdmX inh: 15.4; LGR2 inh: 9.4; HSP90 refold inh: -5.1; KKLEB tox: -50.5*

What do the screens show for `COc1cc(C(c2c(C)[nH]n(-c3ccccc3)c2=O)c2c(C)[nH]n(-c3ccccc3)c2=O)cc(OC)c1OC`?
CF NFkB block: -18.3; Peg3 promoter: 25.6; Mdm2-MdmX inh: -10.5; LGR2 inh: -5.8; HSP90 refold inh: 55.7*; KKLEB tox: 6.4; HSP90 confirm: -8.7; FLuc counter: -3.8

How did CC1CN=C(NC(C)c2ccccc2)S1 (centres undefined) do in these assays?
CF NFkB block: -2.5; Peg3 promoter: -7.6; Mdm2-MdmX inh: -6.5; LGR2 inh: -11.7; HSP90 refold inh: 17.2*; KKLEB tox: 12.0; HSP90 confirm: -4.4; FLuc counter: -8.4

What do the screens show for `Cc1cc(C)cc(OCCOc2cccc(C=C3C(=O)NC(=O)NC3=O)c2)c1`?
CF NFkB block: -13.4; Peg3 promoter: -66.2; Mdm2-MdmX inh: -30.0; LGR2 inh: -23.0; HSP90 refold inh: 2.6; KKLEB tox: 2.3

What do the screens show for `O=C(Cc1ccccn1)N1CCCCN2[C@H](C1)[C@@H](c1ccc(Br)cc1)[C@@H]2CO`?
LGR2 inh: 0.4

Results for COC(=O)[C@H]1[C@H](CO)[C@H]2Cn3c(cccc3=O)[C@@H]1N2C(=O)C1CC1 ?
LGR2 inh: -4.7

What do the screens show for `CCOP(=O)(CCP(=O)(OCC)OCC)OCC.C[CH2][Sn]([Cl])([Cl])[CH2]C`?
CF NFkB block: 53.1*; Peg3 promoter: -56.5; LGR2 inh: 23.2; KKLEB tox: 35.9

What do the screens show for `CC(=O)C1CCC2(O)C3CCC4=CC(=O)CCC4(C)C3CCC12C` (centres undefined)?
CF NFkB block: 12.9; Peg3 promoter: -4.6; LGR2 inh: 2.9; KKLEB tox: 3.9

How did CCCCn1nnnc1C(C1CC1)N1CCC(n2c(=O)[nH]c3ccccc32)CC1 (centres undefined) do in these assays?
CF NFkB block: 6.8; Peg3 promoter: 43.6; LGR2 inh: 5.6; KKLEB tox: -5.1

How did Cc1ccc(/C=C2\C(=O)NC(=S)N(c3ccccc3F)C2=O)s1 do in these assays?
CF NFkB block: 84.1*; Peg3 promoter: 107.8*; LGR2 inh: 87.6*; HSP90 refold inh: 2.2; KKLEB tox: -13.1

What do the screens show for `CCCCCn1c(=O)c(C(=O)Nc2nc3ccccc3[nH]2)c(O)c2ccccc21`?
CF NFkB block: 30.5; Peg3 promoter: 23.4; Mdm2-MdmX inh: 21.0; LGR2 inh: -2.1; HSP90 refold inh: -5.8; KKLEB tox: -52.0*

What do the screens show for `Cc1cccc(C)c1-n1nnnc1C(CCc1ccccc1)N1CCC(n2c(=O)[nH]c3ccccc32)CC1` (centres undefined)?
CF NFkB block: 47.6; Peg3 promoter: 98.1*; LGR2 inh: 10.6; KKLEB tox: -17.8

How did O=Cc1cn(Cc2ccccc2F)c2ccccc12 do in these assays?
CF NFkB block: 11.5; Peg3 promoter: 19.3; Mdm2-MdmX inh: 13.4; LGR2 inh: -19.3; HSP90 refold inh: -0.3; KKLEB tox: 13.0

How did O=C(O)[C@H]1[C@H](CO)[C@H]2Cn3c(ccc(-c4ccncc4)c3=O)[C@@H]1N2C(=O)C1CCCC1 do in these assays?
LGR2 inh: 11.4

What do the screens show for `Cc1ccc(OCCOc2cccc(C=C3C(=O)NC(=O)NC3=O)c2)cc1`?
CF NFkB block: -0.1; Peg3 promoter: 16.2; Mdm2-MdmX inh: -32.0; LGR2 inh: 27.8; HSP90 refold inh: 30.4*; KKLEB tox: 1.3; HSP90 confirm: 44.6*; FLuc counter: 14.3*

Results for CC[C@@]1(O)C(=O)OCc2c1cc1n(c2=O)Cc2cc3ccccc3nc2-1 ?
HSP90 refold inh: 2.1

How did C[C@@H]1CN([C@@H](C)CO)C(=O)CCCn2cc(nn2)CO[C@@H]1CN(C)C(=O)Oc1cccc2ccccc12 do in these assays?
LGR2 inh: 5.4

How did CC=Cc1ccc2n(c1=O)C[C@H]1[C@H](CO)[C@@H](C(=O)OC)[C@@H]2N1S(=O)(=O)c1ccccc1C (mixture of isomers) do in these assays?
LGR2 inh: 6.1

How did COc1ccc(OC(=O)N(C)C[C@@H]2OCc3ccccc3-c3c(n(C)c4ccccc34)C(=O)N([C@H](C)CO)C[C@H]2C)cc1 do in these assays?
LGR2 inh: 11.1

What do the screens show for `COc1ccc2[nH]c(C)c(CCNCc3cccnc3)c2c1`?
CF NFkB block: -4.7; Peg3 promoter: 10.9; Mdm2-MdmX inh: -11.5; LGR2 inh: -11.1; KKLEB tox: -1.7

Results for CCOc1cccc(N2C(=O)/C(=C/c3ccco3)C(=O)NC2=S)c1 ?
CF NFkB block: 3.1; Peg3 promoter: 7.9; Mdm2-MdmX inh: -4.0; LGR2 inh: 4.1; HSP90 refold inh: 32.2*; KKLEB tox: 3.0; HSP90 confirm: 6.6; FLuc counter: 18.7*

What do the screens show for `c1ccc2c(c1)[IH]c1ccccc1-2`?
CF NFkB block: -49.0; Peg3 promoter: 96.0*; LGR2 inh: -9.4; KKLEB tox: -0.2

How did Cc1ccc(CN2CCCN(Cc3ccc(C)cc3)S2(=O)=O)cc1 do in these assays?
CF NFkB block: -8.3; Peg3 promoter: -5.7; Mdm2-MdmX inh: 9.4; LGR2 inh: -6.1; HSP90 refold inh: 18.0*; KKLEB tox: 1.3; HSP90 confirm: 7.3; FLuc counter: -1.4

What do the screens show for `COc1cc2c(c(OC)c1OC)-c1ccc(C(=O)O)cc1[C@@H](NC(C)=O)CC2`?
CF NFkB block: -9.2; Peg3 promoter: -6.6; Mdm2-MdmX inh: 7.8; LGR2 inh: 13.0; KKLEB tox: 15.2

How did O=C(Cc1ccccn1)N1CCCCN2[C@H](CO)[C@@H](c3ccc(-c4ccccc4F)cc3)[C@@H]2C1 do in these assays?
LGR2 inh: 7.0

How did COc1ccc(C#Cc2ccc([C@H]3[C@H]4CN(C(=O)Cc5cccnc5)CCCCN4[C@H]3CO)cc2)cc1 do in these assays?
LGR2 inh: -36.6

Results for O=Cc1cn(Cc2cccc([N+](=O)[O-])c2)c2ccccc12 ?
CF NFkB block: 38.1; Peg3 promoter: 101.3*; Mdm2-MdmX inh: 8.0; LGR2 inh: 87.4*; HSP90 refold inh: 0.4; KKLEB tox: -39.8
